# Unmarked numbers belong to inactive results. For some assays here: Measured potencies and affinities stand elsewhere. The source made the active and inactive calls. Unless noted, the rule behind the calls is not given here.
# What was measured:
# [1] = antimalarial activity against Dd2 strain (AID 2302;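 active = growth inhibition above 50% at the single 2 µM test dose, taken to imply half-maximal potency below 2 µM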;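 note: 0% = DMSO untreated growth and 100% = chloroquine plus artemisinin killed control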); details: P. falciparum Dd2 in RBCs, LDH growth readout, 72 h; at 2 µM; stronger effect = higher value
# [2] = HepG2 cytotoxicity, primary screen, cytotoxicity control for P. falciparum antimalarial project, cell-based, ATP luminescence (AID 2303;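 active = inhibition above 50%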;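 note: 0% = DMSO wells and 100% = digitonin-killed cells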); details: HepG2 viability, 24-48 h, at 10 µM, stronger effect = higher value
# [3] = molecular target: L-lactate dehydrogenase (Plasmodium falciparum (isolate CDC / Honduras)) (UniProt Q27743); assay: PfLDH activity inhibition – cell lysate, 3D7 strain, counter-screen for P. falciparum growth inhibition project (AID 2304);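 note: 0% = vehicle and 100% = reference inhibitor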; details: P. falciparum 3D7 crude extract, LDH APAD/NBT absorbance; at 2 µM; stronger effect = higher value
# [4] = inhibition of 3D7 malaria parasite growth – strain 3D7 (AID 2306);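 note: 0% = DMSO wells and 100% = chloroquine plus artemisinin control wells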; details: P. falciparum 3D7 erythrocytic growth, LDH absorbance, 72 h; at 2 µM; stronger effect = higher value
# [5] = molecular target: Calcium-dependent protein kinase 1 (Plasmodium falciparum (isolate 3D7)) (UniProt P62344); assay: PfCDPK1 kinase inhibitors, biochemical, TCAMS library (AID 1159585; cut-off not given, nearly all actives have IC50 up to about 0.98 µM;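 note: inhibitors leave more ATP so luminescence rises with inhibition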); details: recombinant PfCDPK1, Kinase-Glo ATP depletion luminescence
# [6] = molecular target: Plasmodium falciparum protein kinase 6 (PK6, PF3D7_1337100) (UniProt Q8IDW1); assay: PfPK6 kinase inhibitors, biochemical, TCAMS library (AID 1159586); details: recombinant PfPK6, Kinase-Glo ATP depletion luminescence
# [7] = molecular target: Protein kinase 7 (PK7), Plasmodium falciparum 3D7 (PF3D7_0213400) (UniProt Q7YTF7); assay: inhibition of Plasmodium PK7 catalytic activity – biochemical, TCAMS antimalarial set, Kinase-Glo luminescence (AID 1159587); details: recombinant PfPK7, Kinase-Glo ATP depletion luminescence
# [8] = molecular target: Calcium-dependent protein kinase 4 (Plasmodium falciparum (isolate 3D7)) (UniProt Q8IBS5); assay: PfCDPK4 kinase inhibitors, biochemical, TCAMS library (AID 1159588; cut-off not given, nearly all actives have IC50 up to about 0.91 µM); details: recombinant PfCDPK4, Kinase-Glo ATP depletion luminescence
# Sequence of Calcium-dependent protein kinase 4 (Plasmodium falciparum (isolate 3D7)) (Q8IBS5 whole entry, looked up): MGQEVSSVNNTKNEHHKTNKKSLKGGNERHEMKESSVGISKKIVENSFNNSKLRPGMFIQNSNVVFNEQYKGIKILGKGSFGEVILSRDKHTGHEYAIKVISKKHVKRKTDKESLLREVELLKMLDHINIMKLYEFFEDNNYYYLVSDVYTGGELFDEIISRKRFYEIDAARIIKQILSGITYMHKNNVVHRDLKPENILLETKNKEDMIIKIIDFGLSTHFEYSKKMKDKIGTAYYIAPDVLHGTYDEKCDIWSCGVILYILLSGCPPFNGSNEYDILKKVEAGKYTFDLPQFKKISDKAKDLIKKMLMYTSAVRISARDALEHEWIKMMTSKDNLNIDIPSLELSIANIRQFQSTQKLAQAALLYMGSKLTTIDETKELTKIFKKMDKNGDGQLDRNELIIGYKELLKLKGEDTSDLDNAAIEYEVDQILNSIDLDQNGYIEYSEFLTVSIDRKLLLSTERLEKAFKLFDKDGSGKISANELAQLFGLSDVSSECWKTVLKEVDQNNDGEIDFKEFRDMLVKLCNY
# Sequence of L-lactate dehydrogenase (Plasmodium falciparum (isolate CDC / Honduras)) (Q27743 whole entry, looked up): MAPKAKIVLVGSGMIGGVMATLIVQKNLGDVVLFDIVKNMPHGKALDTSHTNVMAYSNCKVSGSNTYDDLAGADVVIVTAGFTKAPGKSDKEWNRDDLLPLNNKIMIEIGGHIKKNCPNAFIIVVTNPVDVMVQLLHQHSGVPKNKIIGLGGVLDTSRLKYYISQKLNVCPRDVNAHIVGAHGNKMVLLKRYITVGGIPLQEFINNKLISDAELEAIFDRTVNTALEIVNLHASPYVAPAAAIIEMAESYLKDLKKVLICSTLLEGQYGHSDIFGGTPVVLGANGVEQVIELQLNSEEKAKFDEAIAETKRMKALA
# Sequence of Plasmodium falciparum protein kinase 6 (PK6, PF3D7_1337100) (Q8IDW1 1-305): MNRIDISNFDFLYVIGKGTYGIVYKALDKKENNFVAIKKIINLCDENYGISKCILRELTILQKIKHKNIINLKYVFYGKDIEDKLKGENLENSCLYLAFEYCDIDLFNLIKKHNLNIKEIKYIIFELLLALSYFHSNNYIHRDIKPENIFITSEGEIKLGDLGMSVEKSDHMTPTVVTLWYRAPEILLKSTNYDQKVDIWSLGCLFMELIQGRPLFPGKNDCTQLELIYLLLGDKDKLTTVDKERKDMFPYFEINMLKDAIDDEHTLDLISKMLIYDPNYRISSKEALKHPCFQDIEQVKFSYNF
# Sequence of Protein kinase 7 (PK7), Plasmodium falciparum 3D7 (PF3D7_0213400) (Q7YTF7 1-343): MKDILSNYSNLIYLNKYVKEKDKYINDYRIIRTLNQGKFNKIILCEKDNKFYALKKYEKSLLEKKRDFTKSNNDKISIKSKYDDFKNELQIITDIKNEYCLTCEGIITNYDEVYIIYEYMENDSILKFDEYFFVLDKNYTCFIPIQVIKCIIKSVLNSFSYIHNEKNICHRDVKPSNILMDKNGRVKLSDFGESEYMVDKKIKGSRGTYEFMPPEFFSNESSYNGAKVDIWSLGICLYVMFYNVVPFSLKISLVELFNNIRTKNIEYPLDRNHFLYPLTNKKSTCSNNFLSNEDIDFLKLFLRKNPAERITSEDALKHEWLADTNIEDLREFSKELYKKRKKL
# Sequence of Calcium-dependent protein kinase 1 (Plasmodium falciparum (isolate 3D7)) (P62344 whole entry, looked up): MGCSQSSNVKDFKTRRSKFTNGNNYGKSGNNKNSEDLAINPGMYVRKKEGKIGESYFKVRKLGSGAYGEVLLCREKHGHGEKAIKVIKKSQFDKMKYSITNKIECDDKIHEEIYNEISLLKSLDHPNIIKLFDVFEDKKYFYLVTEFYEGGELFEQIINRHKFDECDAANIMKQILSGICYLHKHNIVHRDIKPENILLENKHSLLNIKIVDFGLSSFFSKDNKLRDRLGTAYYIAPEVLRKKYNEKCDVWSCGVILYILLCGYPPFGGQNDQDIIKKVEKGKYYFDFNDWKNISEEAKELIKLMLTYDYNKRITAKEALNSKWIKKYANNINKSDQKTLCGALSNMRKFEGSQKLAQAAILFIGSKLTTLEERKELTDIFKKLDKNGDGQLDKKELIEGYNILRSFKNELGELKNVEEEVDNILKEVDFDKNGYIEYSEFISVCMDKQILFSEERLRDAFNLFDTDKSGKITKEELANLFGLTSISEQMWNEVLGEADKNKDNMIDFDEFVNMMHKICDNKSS
SMILES,growth inhibition [1],inhibition [2],inhibition [3] [%],growth inhibition [4],outcome [5],outcome [6],outcome [7],outcome [8]
COc1ccc2c(NN=Cc3c(OC)ccc4ccccc34)cc(C)nc2c1,85% (active),7%,2,102% (active),inactive,inactive,inactive,inactive
COc1ccccc1-c1csc(C(=O)NCC2CCN(Cc3ccc(C(C)(C)C)cc3)C2)c1 (stereo not given),11%,29%,0,93% (active),inactive,inactive,inactive,inactive
CCCCN(CCCC)CCCN(CCCN(CCCC)CCCC)c1cc(C)nc(Nc2ccc(Br)cc2)n1,98% (active),51% (active),-4,99% (active),inactive,inactive,inactive,inactive
CC(C)CC(C)NC(=O)C1Cc2c([nH]c3cc(Cl)ccc23)C2(CCN(CCc3ccccc3)CC2)N1 (stereo not given),65% (active),15%,-1,95% (active),inactive,inactive,inactive,inactive
O=C(/C=C/c1ccc(C(F)(F)F)cc1)NCCCCCN1CCCN(C(=O)Nc2cccc(Cl)c2)CC1,3%,16%,3,92% (active),inactive,inactive,inactive,inactive
COc1cc2c(cc1OC)CN(c1cc(N)c3cc(OC)c(OC)cc3n1)CC2,99% (active),23%,-3,100% (active),inactive,inactive,inactive,inactive
CC(=O)CCc1ccc(OCCN(Cc2ccccc2C(F)(F)F)c2ccc(C#N)c(C(F)(F)F)c2)cc1,87% (active),14%,0,100% (active),inactive,inactive,inactive,inactive
CCOc1ccc2nc(NC(=O)c3csnn3)sc2c1,98% (active),6%,1,100% (active),inactive,inactive,inactive,inactive
N#Cc1ccc(C(=O)Nc2ccc(-c3cccc(CN4CCCC4)c3)cc2)cc1,1%,17%,-1,89% (active),inactive,inactive,inactive,inactive
CC(=O)Oc1c(C(=O)C2CCC(C(C)(C)C)CC2)c(OC(C)=O)c2ccccc2c1OC(C)=O (stereo not given),96% (active),9%,2,96% (active),inactive,inactive,inactive,inactive
Cc1cc(N[C@@H](CC(C)C)C(=O)NCCc2ccccc2)nc(Nc2ccccc2)n1,38%,1%,1,100% (active),inactive,inactive,inactive,inactive
C[C@@H](N=C(Nc1ccc(-c2ccccc2)cc1)Nc1ccc(C#N)cc1O)c1ccc(Br)cc1,95% (active),9%,2,99% (active),inactive,inactive,inactive,inactive
O=C(CCCCCNC(=O)c1ccc(O)c(-c2ccc(Cl)c(Cl)c2)c1)NCCc1ccc(Cl)c(Cl)c1,20%,57% (active),-6,97% (active),inactive,inactive,inactive,inactive
CCC(C)NC(=O)Cn1c2ncccc2c(=O)n1-c1ccc(C)cc1 (stereo not given),63% (active),4%,4,95% (active),inactive,inactive,inactive,inactive
CN(C)CCN1CCN(Cc2ccc(-c3cccc(-c4nc5ccccc5[nH]4)c3)cc2)CC1,100% (active),25%,-7,102% (active),inactive,inactive,inactive,inactive
COc1cc(C(C)C)nc2ccc(NC(=O)c3ccc(C(=O)Nc4ccc5nc(C(C)C)cc(OC)c5c4)cc3)cc12,72% (active),39%,0,95% (active),inactive,inactive,inactive,inactive
O=C(Nc1cccc(CN2CCCN(Cc3ccccc3)CC2)c1)c1cc2ccccc2s1,28%,41%,1,87% (active),inactive,inactive,inactive,inactive
O=c1cc(NCCCNCc2ccc(Cl)c(Cl)c2)[nH]c2ccc(C(F)(F)F)cc12,68% (active),10%,-5,103% (active),inactive,inactive,inactive,inactive
COc1ccc(C(=O)NC(Nc2ccc([N+](=O)[O-])cc2)C(Cl)(Cl)Cl)cc1 (stereo not given),83% (active),15%,1,95% (active),inactive,inactive,inactive,inactive
CCCCCCN1CCCN(Cc2cccc(NC(=O)c3cc4ccccc4s3)c2)CC1,53% (active),31%,6,88% (active),inactive,inactive,inactive,inactive

SMILES,growth inhibition [1],inhibition [2],inhibition [3] [%],growth inhibition [4],outcome [5],outcome [6],outcome [7],outcome [8]
CC(=O)c1cc(N2CCCC2)ccc1N,97% (active),1%,-2,97% (active),inactive,inactive,inactive,inactive
c1ccc(COc2ccc(Nc3ncnc4cnc(-c5ccc(CNc6cccnc6)o5)cc34)cc2)cc1,19%,2%,3,96% (active),inactive,inactive,inactive,inactive
CCOC(=O)c1c(NC(NC(=O)c2ccc(C(C)(C)C)cc2)C(Cl)(Cl)Cl)sc2c1CCCC2 (stereo not given),94% (active),1%,-3,98% (active),inactive,inactive,inactive,inactive
c1ccc(Oc2ccc(Nc3ccnc4cc(-c5cccc(CNCCN6CCOCC6)c5)ccc34)cc2)cc1,98% (active),12%,7,102% (active),inactive,inactive,inactive,inactive
COc1ccc(-c2ccc(NC(=O)c3ccc(C#N)cc3)cc2)cc1CN1CCCC1,51% (active),40%,5,95% (active),inactive,inactive,inactive,inactive
CCOP(=O)(OCC)c1ccc(OC)c(-c2ccc[nH]2)c1,10%,-13%,-2,95% (active),inactive,inactive,inactive,inactive
Cc1cccc(C)c1NC1=NC(=S)N(c2cccc(Cl)c2)C12CCC(C(C)(C)C)CC2 (stereo not given),53% (active),4%,-14,87% (active),inactive,inactive,inactive,inactive
C(=Cc1ccccc1)C=NNc1ccnc2ccccc12,100% (active),24%,5,100% (active),inactive,inactive,inactive,inactive
COC(=O)C(C)(C)Cc1c(SC(C)(C)C)c2cc(C(C)C)ccc2n1Cc1ccc(Cl)cc1,96% (active),-9%,0,96% (active),inactive,inactive,inactive,inactive
O=C(C1CCN(C(c2ccccc2)c2ccc(Cl)c(Cl)c2)CC1)N1CC=CC1 (stereo not given),84% (active),1%,7,89% (active),inactive,inactive,inactive,inactive
NC(=O)c1ccccc1Nc1nc(Nc2ccc(N3CCOCC3)cc2)ncc1[N+](=O)[O-],96% (active),53% (active),1,98% (active),inactive,inactive,inactive,inactive
O=C(NCCc1ccccc1F)c1cc(Br)cc(N2CCN(c3ccncc3)CC2)c1,67% (active),29%,-2,97% (active),inactive,inactive,inactive,inactive
O=C(/C=C/c1ccc(Cl)c(Cl)c1)NC1CCC(CN2CCC(Cc3c[nH]c4ccccc34)CC2)CC1 (stereo not given),9%,25%,-7,101% (active),inactive,inactive,inactive,inactive
CC1CCc2sc(-c3nnc(SC(C)C(=O)N4CCCC4)o3)cc2C1 (stereo not given),94% (active),1%,2,93% (active),inactive,inactive,inactive,inactive
CCCCN(CCCC)Cc1cc(Nc2ccnc3cc(Cl)ccc23)ccc1O,87% (active),67% (active),-1,102% (active),inactive,inactive,inactive,inactive
COc1ccc(N(C)Cc2cnc3nc(N)nc(N)c3n2)cc1,-1%,15%,1,98% (active),inactive,inactive,inactive,inactive
Cc1ccc(Nc2cc(C)nn2-c2nc(C)cc(=O)[nH]2)cc1,95% (active),54% (active),-3,97% (active),inactive,inactive,inactive,inactive
COc1cc2nc(N(C)Cc3cc4c(Cl)cccc4s3)nc(N)c2cc1OC,27%,32%,4,90% (active),inactive,inactive,inactive,inactive
Nc1nccc2ccc(Oc3ccncc3)cc12,81% (active),-3%,-2,91% (active),inactive,inactive,inactive,inactive
Cc1cc(C(=O)Nc2ccc3c(ccn3C3CCCN(Cc4ccc(C(F)(F)F)cc4F)CC3)c2)no1 (stereo not given),95% (active),19%,-1,92% (active),inactive,inactive,inactive,inactive

# Reference: PubChem BioAssay
